# DAGLB inh: DAGLB lipase inhibitors, primary screen, biochemical, fluorescence, HTS. HEK293T DAGLB membrane lysate, EnzChek fluorogenic substrate. 340,000 tested, 0.059% active. Diacylglycerol lipase-beta (Homo sapiens), Q8NCG7. AID 504411, 2011. inhibition, % at 5.17 µM; in the data active = inhibition above about 34%;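 note: 0% = enzyme with vehicle and 100% = wells lacking enzyme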
# PAFAH2 FP inh: PAFAH2 enzyme inhibitors, primary screen, biochemical, fluorescence polarization, human; Platelet-activating factor acetylhydrolase 2, cytoplasmic (Homo sapiens), Q99487; recombinant PAFAH2, FP-rhodamine activity probe; inhibition, % at 3.39 µM; 340,000 tested, 0.99% active; AID 492956, 2010;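 active = inhibition above the mean over all tested compounds plus 3 SD, cut at about 30% in these data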;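 note: inhibitors block probe labeling of enzyme so polarization drops; 0% = enzyme with DMSO and 100% = wells lacking PAFAH2 protein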
# PAFAH1B3 inh: PAFAH1B3 enzyme inhibitors, primary screen, biochemical, fluorescence polarization, human; Platelet-activating factor acetylhydrolase IB subunit alpha1 (Homo sapiens), Q15102; recombinant PAFAH1B3, FP-rhodamine probe; inhibition, % at 3.39 µM; 340,000 tested, 0.28% active; AID 492972, 2010;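 active = inhibition above the screen-wide average of all tested compounds plus 3 SD, cut at about 25% in these data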;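 note: 0% = enzyme with DMSO only and 100% = wells lacking PAFAH1B3 protein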
# Target sequence (Q15102 whole entry, looked up): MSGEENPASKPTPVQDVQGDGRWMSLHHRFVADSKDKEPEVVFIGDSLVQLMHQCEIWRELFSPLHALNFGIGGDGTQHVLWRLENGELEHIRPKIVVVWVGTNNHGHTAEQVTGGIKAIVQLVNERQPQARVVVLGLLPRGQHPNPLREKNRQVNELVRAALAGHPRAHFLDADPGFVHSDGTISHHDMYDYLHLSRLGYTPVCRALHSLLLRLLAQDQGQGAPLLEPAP
# ATG4B inh: ATG4B protease inhibitors, primary screen, biochemical, fluorescence, uHTS; Cysteine protease ATG4B (Homo sapiens), Q9Y4P1; ATG4B cleavage of LC3-PLA2, NBD-HPC fluorescence, 1 h; inhibition, % at 8.33 µM; 340,000 tested, 0.51% active; AID 504462, 2011; in the data active = inhibition above about 40%
# PAFAH1B2 inh: PAFAH1B2 enzyme inhibitors, primary screen, biochemical, fluorescence polarization, human | Platelet-activating factor acetylhydrolase IB subunit alpha2 (Homo sapiens), P68402 | recombinant PAFAH1B2, FP-rhodamine activity probe | inhibition, % at 3.39 µM | 340,000 tested, 1.2% active | AID 492953, 2010;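 active = inhibition above the mean of all tested compounds plus 3 SD, cut at about 24% in these data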;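 note: 0% = enzyme with DMSO and 100% = wells lacking PAFAH1B2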
# Target sequence (P68402 whole entry, looked up): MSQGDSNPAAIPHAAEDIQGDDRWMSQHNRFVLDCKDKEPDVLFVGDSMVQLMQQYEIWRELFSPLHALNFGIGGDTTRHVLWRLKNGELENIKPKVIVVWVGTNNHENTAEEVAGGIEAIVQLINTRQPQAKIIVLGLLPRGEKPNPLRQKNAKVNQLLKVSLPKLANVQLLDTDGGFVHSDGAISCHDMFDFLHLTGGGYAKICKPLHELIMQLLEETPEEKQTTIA
# pPAFAH FP inh: pPAFAH enzyme inhibitors, primary screen, biochemical, fluorescence polarization, human | recombinant pPAFAH, FP-rhodamine probe fluorescence polarization | inhibition, % at 3.39 µM | 330,000 tested, 1.5% active | AID 463082, 2010;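 active = inhibition above the mean inhibition across the screen plus 3 SD, cut at about 25% in these data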;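 note: inhibitors block binding of the rhodamine activity-based probe so polarization drops; 0% = enzyme with DMSO and 100% = wells lacking pPAFAH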
# PAFAH2 confirm: PAFAH2 enzyme inhibitors, confirmation, biochemical, fluorescence polarization, human; shares compounds with PAFAH2 FP inh; recombinant PAFAH2, FP-rhodamine activity probe; inhibition, % at 3.39 µM; 2,300 tested, 65% active; AID 493030, 2011;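 active = mean inhibition over three repeats above a set limit taken from the earlier primary screen, cut at about 30% in these data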;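 note: inhibitor blocks binding of rhodamine activity probe so polarization falls; 0% = enzyme with DMSO and 100% = wells lacking PAFAH2 protein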
# * = called active by the depositor; . = not tested or not shown. In the library only some 3% were active in any assay of this set; here they are far more common.
SMILES,DAGLB inh,PAFAH2 FP inh,PAFAH1B3 inh,ATG4B inh,PAFAH1B2 inh,pPAFAH FP inh,PAFAH2 confirm
CCOC(=O)c1c(C)[nH]c(N=Nc2ccc(C)cc2)c1C,-4.1,2.4,12.0,-2.2,0.9,2.1,.
CCCc1ccc(OCC(=O)Nc2cc(S(=O)(=O)CC)ccc2O)cc1,2.8,32.9*,6.5,-1.2,12.6,22.4,25.7
COc1ccc([N+](=O)[O-])cc1N(CC(=O)NC(C(C)C)C(C)C)S(C)(=O)=O,0.1,7.7,7.1,-3.7,3.7,-1.1,.
Cc1noc(NC(=O)c2ccccc2C(F)(F)F)c1C#N,-1.4,37.5*,7.7,-0.2,0.8,2.9,1.4
O=C(COC(=O)c1ccccc1SCC(=O)N1CCCC1)Nc1ccccc1,0.4,87.7*,3.6,-4.5,0.8,1.0,80.2*
COc1ccc(NC(=O)COC(=O)c2ccc3c(c2)OCCO3)cc1,-2.7,.,.,.,.,.,.
Cc1ccc(C(=O)OCC(=O)NC(C)c2ccccc2)s1 (stereo not drawn),-2.9,77.8*,1.4,-2.4,1.4,13.4,68.8*
CC(NC(=O)COC(=O)c1ccc2c(c1)OCCO2)c1ccccc1 (stereo not drawn),-3.4,63.3*,4.1,5.4,3.6,12.0,61.0*
CCOC(=O)CNC(=O)COc1coc(CN2CCN(c3ccc(F)cc3)CC2)cc1=O,-0.4,6.8,10.5,-9.9,10.8,4.2,.
CCCN(C(=O)c1cc(S(=O)(=O)N(C)c2ccccc2OC)ccc1C)C1CCS(=O)(=O)C1 (stereo not drawn),-0.4,2.0,5.7,1.4,1.3,.,.
C[C@H](CO)N1C[C@H](C)[C@@H](CN(C)S(C)(=O)=O)Oc2c(NC(=O)Nc3ccc(C(F)(F)F)cc3)cccc2C1=O,-4.2,6.4,2.6,5.3,2.6,8.7,.
Cc1ccc(NC(=O)COC(=O)c2ccc(NC(=O)CC#N)cc2)cc1S(=O)(=O)N1CCOCC1,-0.8,56.9*,-27.7,-9.4,-13.3,-8.8,64.2*
CCc1ccc(NC(=O)C(C)Sc2nc(-c3ccco3)c(C#N)c(=O)[nH]2)cc1 (stereo not drawn),8.9,-13.4,-3.3,10.6,19.2,15.5,.
CC1CCC2(CC1)NC(=O)N(NC(=O)c1cc3ccccc3o1)C2=O (stereo not drawn),0.7,-0.4,4.9,5.8,2.8,1.0,.
CCC(=O)Nc1cc(C(=O)OCC(=O)c2ccccc2Cl)ccc1C,0.7,42.3*,4.8,4.3,10.2,-1.9,32.2*
CN(C)c1cccc(C(=O)OCC(=O)Nc2ccccc2Cl)c1,-20.5,53.9*,-2.3,-2.8,0.9,10.1,49.8*
CCc1sc(/C=C(/C#N)C(N)=S)cc1[N+](=O)[O-],15.2,31.1*,10.5,18.0,12.5,.,24.6
CCCCn1c(NC(=O)c2ccco2)c(S(=O)(=O)c2ccc(C)cc2)c2nc3ccccc3nc21,5.3,3.7,-5.4,-3.2,0.8,.,.
Cc1ccc(S(=O)(=O)N2CCCC2C(=O)NCc2ccncc2)cc1 (stereo not drawn),0.9,-1.9,1.3,3.3,-2.5,-1.6,.
Cc1ccc(NC(=O)COC(=O)Cc2ccsc2)cc1S(=O)(=O)N1CCOCC1,-1.1,7.9,-0.4,-8.0,6.3,12.0,.
O=C(COC(=O)c1cccs1)Nc1cccc(S(=O)(=O)N2CCCCC2)c1,-1.8,68.8*,18.5,-8.9,-6.3,7.3,63.5*
Cc1cccc(C(=O)OCC(=O)NCc2cccs2)c1,-1.6,41.1*,3.3,1.7,-4.3,6.0,28.9
CCOC(=O)C1=C(C)N(CCCC(=O)O)C(=O)NC1c1ccc2ccccc2c1 (stereo not drawn),-0.8,4.3,-3.8,-5.5,8.6,3.8,.
Cc1cc(=O)[nH]c(SCC(=O)NC(C)C2CC3CCC2C3)c1C#N (stereo not drawn),1.7,8.5,-0.2,5.2,18.2,22.6,.
CCN(CC)S(=O)(=O)c1ccc(O)c(C(=O)OCC(=O)N2CCCC2)c1,1.8,2.2,2.6,3.9,1.7,4.9,.
SMILES,DAGLB inh,PAFAH2 FP inh,PAFAH1B3 inh,ATG4B inh,PAFAH1B2 inh,pPAFAH FP inh,PAFAH2 confirm
COc1ccc(C(=O)NCC(=O)OCC(=O)Nc2ccc(C)c(S(=O)(=O)N(C)C)c2)cc1OC,0.7,40.7*,5.1,-6.9,5.4,-3.1,23.4
O=C(Nc1ccncc1)c1ccc(Cl)c(S(=O)(=O)N2CCCC2)c1,-1.0,-4.0,1.9,-4.6,0.1,0.4,.
COc1ccc(C(=O)OCC(=O)NC(=O)NC2CCCC2)cc1OC,1.2,30.0*,9.0,-3.6,-3.7,-3.2,26.8
COc1ccc(/C=C/C(=O)OCC(=O)Nc2ccc(OC)c(S(=O)(=O)N3CCCCC3)c2)cc1,-1.8,29.0,-7.8,-24.2,-7.6,-0.6,.
C#C[C@]1(O)CC[C@H]2[C@@H]3CCc4cc(OC5CCCC5)ccc4[C@H]3CC[C@@]21C,-6.0,53.4*,-4.0,3.0,0.9,-0.5,51.2*
O=C(COC(=O)C1=COCCO1)Nc1cc(S(=O)(=O)N2CCCCC2)ccc1Cl,-0.1,56.9*,7.3,-3.9,2.2,7.1,41.1*
COCCN1C(=O)N[C@@H](c2ccccc2)[C@H](C(=O)OC)[C@H]1C,2.5,8.2,2.7,6.1,6.8,-2.6,.
CC(CCc1ccccc1)NC(=O)COC(=O)c1ccccc1Br (stereo not drawn),-1.0,26.5,9.5,-8.7,10.0,2.4,.
CC(C)c1csc(CN2CCC(N3CCC(C(=O)NCC4CCCO4)CC3)CC2)n1 (stereo not drawn),0.0,-4.3,0.3,-6.3,3.7,3.2,.
O=C(COC(=O)c1cccc(S(=O)(=O)N2CCOCC2)c1)Nc1ncc(Cl)cc1Cl,2.8,35.2*,-3.4,-30.3,3.0,8.4,24.3
Nc1ccc(C(=O)OCC(=O)NC(=O)c2ccccc2)cc1[N+](=O)[O-],1.8,38.3*,4.7,-5.1,-2.7,5.9,21.7
COc1ccc(-c2ncncc2-c2csc(C)n2)c(O)c1OC,-1.3,13.3,3.7,-15.0,7.8,-9.6,.
CCOC(=O)Cc1csc(NC(=O)CN2CCN(c3ccccc3)CC2)n1,0.5,3.0,10.4,-7.5,0.5,3.0,.
Cc1ccc2nc(CCl)[n+]([O-])c(-c3ccccc3)c2c1,-2.6,-8.4,3.4,5.7,-0.5,1.4,.
COc1ccc(NC(=O)COC(=O)c2cccc(S(=O)(=O)N(C)C)c2)cc1,3.0,41.4*,5.5,-11.1,7.9,.,25.5
Nc1ccc2nc(-c3ccccc3)[nH]c2c1,0.8,9.9,6.4,-5.5,5.8,3.9,.
Cc1ccc(C(=O)OCC(=O)Nc2ccc3c(c2)OCO3)cc1S(=O)(=O)N1CCOCC1,-4.0,74.2*,3.7,-4.7,-2.0,21.3,76.1*
